We go through 40 compounds from PubChem BioAssay (Tox21).

Each structure is given as a SMILES string. Unmarked numbers belong to inactive results. Active and inactive are the calls of the source. Calls come from the whole dose curve; as a rule, active = well fitted curve in the direction sought with a large enough effect in the repeat runs; inconclusive = weak or mixed curves; inactive = flat fitted curve, though single readings scatter.
% is set by controls: 0 for no effect and ±100 for the full control effect.

This assay is described as follows: qHTS assay to test for compound auto fluorescence at 590 nm (red) in HepG2 cell free culture (AID 720684). Particulars: cell-free medium autofluorescence, red 540/590 nm; series mostly up to 91.3 µM; fluorescence, % of Rose Bengal: at the top concentration. The source says:
U.S. Tox21 Program National Center for Advancing Translational Sciences [NCATS] NIH Chemical Genomics Center [NCGC] U.S. Environmental Protection Agency [EPA] National Institutes of Environmental Health Sciences [NIEHS] National Toxicology Program [NTP] U.S. Food and Drug Administration [FDA] Tox21 Assay Overview: Compound auto fluorescence often interferes with screening of the compound library against various biological targets and signaling pathways. Some of these compounds may have fluorophoric properties. Such properties may interfere with the assay outputs resulting in false positives and/or negatives. To decrease such complications and ensure the compound activities are relevant in terms of biological response, the Tox21 10K compound library was screened for auto fluorescence. From the fluorophores used as reporter signals in our screening assays, the auto fluorescence equivalencies of compounds against three fluorophores have been evaluated: Triamterene, Fluorescein and Rose Bengal sodium for blue, green and red fluorescence, respectively. The fluorescence intensities were measured using Excitation/Emission wavelengths at 405/460nm, 485/535nm and 540/590nm for blue, green and red labels, respectively. This assay includes the red fluorescence data.
Tox21 Assay Protocol Summary: 5 uL of culture medium (MEM containing 10% FBS) per well was dispensed into black wall/clear bottom 1536-well plates using a Multidrop Combi Dispenser (ThermoFisher Scientific, Waltham, MA). After 23 nL compound or DMSO vehicle was transferred into assay plate by a pintool work station (Kalypsys, San Diego, CA), fluorescence intensities in the assay plates were measured by an Envision (PerkinElmer, Shelton, CT) plate reader using three labels for measuring blue, green and red fluorescence at […] 460, 535 and 590nm respectively.
In general terms: qHTS replaces the single test concentration by a dilution series.
Turning to `O=C(O)CCCCCCNC1c2ccccc2CCc2ccccc21`, the “fluorescence, % of Rose Bengal” value was -0.0349% [at 46 µM]. On the same count and under the same terms, the same measure for `CCN(CC)CCc1c[nH]c2ccccc12`: -0.0245% [at 95.7 µM]; for `O=S(=O)(NS(=O)(=O)C(F)(F)F)C(F)(F)F`: 0.19%. For the compound `CO/N=C(/C1=NOCCO1)c1ccccc1Oc1ncnc(Oc2ccccc2Cl)c1F`, the “fluorescence, % of Rose Bengal” value was -0.0004%. Same read-out and setting: as for `NC1CCC(CC2CCC(N)CC2)CC1` (stereo not given), the figure is 0.255%.

With `ClC1=C(Cl)[C@]2(Cl)[C@@H]3[C@H]4C[C@H]([C@@H]5O[C@H]45)[C@@H]3[C@@]1(Cl)C2(Cl)Cl`, the compound was called inactive. In the case of `CC(Cl)CCl` (stereo not given), the “fluorescence, % of Rose Bengal” value was -0.134%.

On to `CN/C(=N\[N+](=O)[O-])NCc1cnc(Cl)s1`, for which the “fluorescence, % of Rose Bengal” value is 0.179%.

For the compound `CSSC`, the “fluorescence, % of Rose Bengal” value is 0.349% [at 95.7 µM]. On the same count and under the same terms, the same measure for `Clc1ccc(C(Cl)(Cl)Cl)cc1Cl`: 0.227%; for `O.O.O.O=C([O-])[C@H]([O-])[C@@H]([O-])C(=O)[O-].O=C([O-])[C@H]([O-])[C@@H]([O-])C(=O)[O-].[K+].[K+].[Sb+3].[Sb+3]`: -0.22%; for `N#Cc1c2ccccc2cc2ccccc12`: -0.27%. Turning to `CNC(=O)Oc1cc(C)cc(C(C)C)c1`, the “fluorescence, % of Rose Bengal” value was -0.0855%. As for `CC[C@H](C)[C@H]1O[C@]2(C=C[C@@H]1C)C[C@@H]1C[C@@H](C/C=C(\C)[C@@H](O[C@H]3C[C@H](OC)[C@@H](O[C@H]4C[C@H](OC)[C@@H](NC)[C@H](C)O4)[C@H](C)O3)[C@@H](C)/C=C/C=C3\CO[C@@H]4[C@H](O)C(C)=C[C@@H](C(=O)O1)[C@]34O)O2`, the “fluorescence, % of Rose Bengal” value was -0.173%.

Consider `ClC1(Cl)C2(Cl)C3(Cl)C4(Cl)C(Cl)(Cl)C5(Cl)C3(Cl)C1(Cl)C5(Cl)C24Cl` (stereo not given), for which the “fluorescence, % of Rose Bengal” value was -0.0711%. `O=C1C[C@@H]2OCC=C3CN4CC[C@]56c7ccccc7N1[C@H]5[C@H]2[C@H]3C[C@H]46`: the outcome was inactive.

Regarding `CN`, the “fluorescence, % of Rose Bengal” value was -0.0102% [at 95.7 µM]. `[O]=[Cr][O][Cr]=[O]`: the “fluorescence, % of Rose Bengal” value is -0.331% [at 95.7 µM]. For the compound `CSC(C)(C)/C=N/O`, the “fluorescence, % of Rose Bengal” value is -0.0325%. Same read-out and setting: as for `CC(=O)C(Cl)C(=O)N(C)C` (stereo not given), the figure is -0.467%; as for `CCCCC/C=C\C/C=C\C/C=C\C/C=C\CCCC(=O)NCC(=O)O`, 0.0912% [at 3.72 µM]. On the same count and under the same terms, the same measure for `Nc1cc(Cl)ccc1Cl`: 0.079%. With `CN(C)CCc1c[nH]c2ccccc12`, the “fluorescence, % of Rose Bengal” value is -0.0365% [at 95.7 µM]. On to `CC(C)N(C(=O)CCl)c1ccccc1`, for which the compound was classed as inactive. As for `CCC[CH2][Sn]([CH2]CCC)([CH2]CCC)[CH2]CCC`, the “fluorescence, % of Rose Bengal” value is -0.0171%. Same read-out and setting: the same measure for `[F][Sn]([c]1ccccc1)([c]1ccccc1)[c]1ccccc1`: -0.31%; for `ClC(Cl)C(Cl)(Cl)Cl`: -0.0145%.

For `CCCCCCCc1ccc(O)cc1`, the “fluorescence, % of Rose Bengal” value was -0.206%. Regarding `O=[N+]([O-])c1ccccc1-c1ccccc1`, the “fluorescence, % of Rose Bengal” value was -0.0266%. The same measure, in the same setting: as for `CCCCN(CCCC)C(=S)S`, the figure is -0.0112%; as for `C[C@H]1[C@H](c2ccc(Cl)cc2)SC(=O)N1C(=O)NC1CCCCC1`, -0.142%; as for `COCCC#N`, 0.119%.

As to `CNN`, the “fluorescence, % of Rose Bengal” value is 0.0457% [at 95.7 µM]. Consider `CC(=O)[O][Pb]([c]1ccccc1)([c]1ccccc1)[c]1ccccc1`, for which the “fluorescence, % of Rose Bengal” value was -0.0323%. On the same count and under the same terms, the same measure for `CSC(=O)c1c(C(F)F)nc(C(F)(F)F)c(C(=O)SC)c1CC(C)C`: 0.0184%. Still for that read-out and setting: the same measure for `ClCBr`: -0.274% [at 95.7 µM]. `O=C(NC(=O)c1ccccc1Cl)Nc1ccc(OC(F)(F)F)cc1`: the “fluorescence, % of Rose Bengal” value was 0.0824%.

As to `Oc1cc(Cl)c(Cl)c(Cl)c1Cl`, the “fluorescence, % of Rose Bengal” value is 0.0046%. The same measure, in the same setting: the same measure for `Oc1ccc([C@H]2CNCc3c2ccc(O)c3O)cc1O`: -0.0264% [at 46 µM]. On the same count and under the same terms, the same measure for `CNC(=O)/C=C(\C)OP(=O)(OC)OC`: -0.0616%.
